27 molecules from ChEMBL document CHEMBL1157539, “Thousands of chemical starting points for antimalarial lead identification” (Nature, 2010) can be followed below.

Common to all, as to assay type: functional
Test [1] relates to Plasmodium falciparum. In words: GSK_TCMDC: Inhibition of Plasmodium falciparum 3D7 in whole red blood cells, using parasite LDH activity as an index of growth. Test compounds present at 2uM.
The subject of test [2] is Plasmodium falciparum. In words: GSK_TCMDC: Inhibition of Plasmodium falciparum Dd2 in whole red blood cells, using parasite LDH activity as an index of growth. Test compounds present at 2uM.
A further test deals with HepG2. In words: GSK_TCMDC: Percent inhibition of human HepG2 cell line. Test compounds present at 10uM.

A word on the Inhibition: it is how much of the control response was suppressed. For `CC1(C)C(=O)Nc2ccc3c(c21)CC1SC(=O)NN=C31` (stereo unspecified), the Inhibition in the test with Plasmodium falciparum [1] turned out to be 96%; in the test on Plasmodium falciparum [2], 92%; in the test with HepG2, 6%.
The corresponding values for `COc1ccc2c(c1)CC1CN(CCCCNC(=O)c3ccc(NC(=O)c4cc(Cl)cc(Cl)c4)cc3)CCN1C2` (stereo unspecified) are 100%, 57% and 7%.
The corresponding values for `CN1Cc2cc(NC(=O)/C=C/c3ccccc3Cl)ccc2C(C)(C)C1.Cl` are 99%, 96% and 12%.
Consider `COc1ccc([N+](=O)[O-])cc1N(Cc1ccccc1-c1ccccc1)S(=O)(=O)c1ccc(C(F)(F)F)cc1`, for which the Inhibition is on record as 96% in the test on Plasmodium falciparum [1], 66% in the test with Plasmodium falciparum [2] and 3% in the test with HepG2.
`O=C(NCc1ccc(F)cc1)c1cc(Br)cc(N2CCN(c3ccncc3)CC2)c1.O=C(O)C(F)(F)F`: the Inhibition amounted to 80% in the test on Plasmodium falciparum [1], 59% in the test on Plasmodium falciparum [2] and 36% in the test with HepG2.
As to `Cc1cccc2nc(-c3cccc(-c4ccc(CN5CCCC5CN)cc4)c3)[nH]c12.O=C(O)C(F)(F)F` (stereo unspecified), the figures for the Inhibition with Plasmodium falciparum [1], in the test with Plasmodium falciparum [2] and with HepG2 were 100%, 47% and 19%, respectively.
The corresponding values for `COc1ccc(CCNCCCCCCNCCc2ccc(Cl)c(Cl)c2)cc1OC.Cl` are 100%, 10% and 59%.
The corresponding values for `O=C(Cc1c[nH]cn1)Nc1cccc(-c2ccc(-c3nc4cc(C(F)(F)F)ccc4[nH]3)cc2)c1` are 100%, 99% and 10%.
For the molecule `CC(C)CCN1CCC(Oc2ccc(NC(=O)c3ccsc3)cc2Cl)CC1.O=C(O)C(F)(F)F`, the Inhibition is on record as 89% with Plasmodium falciparum [1], 81% with Plasmodium falciparum [2] and 19% in the test with HepG2.
The corresponding values for `NC(=O)c1ccccc1OCC(=O)Nc1cccc(-c2cccc(-c3nc4ccccc4[nH]3)c2)c1` are 88%, 46% and 23%.
The corresponding values for `CCN(CC)CCCNCc1ccc(-c2ccc(C(F)(F)F)cc2)cc1` are 95%, 35% and 53%.
In the same order, the values of `CC(C)(C)c1ccc(NC(=O)c2ccc(CN3CCCN(Cc4cccc(Cl)c4)CC3)cc2)cc1.O=C(O)C(F)(F)F` are 96%, 7% and 43%.
Turning to `CCc1nnc2sc(-c3cccc(NC(=O)c4ccc(OC)c(Cl)c4)c3)nn12`, the Inhibition is 92% in the test with Plasmodium falciparum [1], 55% in the test on Plasmodium falciparum [2] and 3% in the test with HepG2.
The corresponding values for `COc1ccc(Nc2ncc3c(-c4cccc(NC(=O)c5ccc(N)cc5)c4)c[nH]c3n2)cc1OC` are 84%, 31% and 83%.
As to `O[C@H]1[C@H](OCc2ccc(-c3ccccc3)cc2)CC[C@@H]1N1CCCCC1`, the figures for the Inhibition in the test with Plasmodium falciparum [1], with Plasmodium falciparum [2] and with HepG2 were 96%, 100% and 9%, respectively.
In the same order, the values of `O=C(Nc1ccccc1)N(Cc1cccc(-c2ccc(CNC3CCCC3)cc2)c1)C1CCN(Cc2ccccc2)CC1.O=C(O)C(F)(F)F` are 100%, 96% and 100%.
Consider `Cc1oc(-c2cccc(Oc3ccccc3)c2)nc1CN(Cc1cnn(C)c1)C(C)C`, for which the figures for the Inhibition in the test on Plasmodium falciparum [1], in the test on Plasmodium falciparum [2] and in the test with HepG2 were 89%, 61% and 22%, respectively.
`Cc1cc(NCCC(=O)NCCOc2ccccc2)nc(NCc2ccccc2C)n1.O=C(O)C(F)(F)F`: the Inhibition amounted to 92% in the test on Plasmodium falciparum [1], 29% in the test with Plasmodium falciparum [2] and 17% with HepG2.
As for `CCCc1cc(Cc2cnc(N)nc2N)cc(OC)c1OC`, the figures for the Inhibition with Plasmodium falciparum [1], in the test on Plasmodium falciparum [2] and in the test on HepG2 were 87%, 4% and 2%, respectively.
In the same order, the values of `CC=Cc1cc(Cc2c[nH]c(=N)[nH]c2=N)cc(CCC)c1OC` are 97%, 1% and 16%.
As to `O=C(Nc1cccc(-c2cccc(-c3nc4ccccc4[nH]3)c2)c1)c1ccoc1`, the results for the Inhibition in the test on Plasmodium falciparum [1], in the test with Plasmodium falciparum [2] and in the test with HepG2 were 85%, 36% and 19%, respectively.
For the molecule `CC(C)C[C@H](NC(=O)OC(C)(C)C)C(=O)Nc1ccc(Cc2ccc(NC(=O)[C@H](CC(C)C)NC(=O)OC(C)(C)C)cc2)cc1`, the Inhibition was determined as 94% in the test with Plasmodium falciparum [1], 88% in the test with Plasmodium falciparum [2] and 0% with HepG2.
The corresponding values for `CN(C)CCOc1ccc2c(=O)cc(CCc3cccc(F)c3F)n(CC(=O)N(C)Cc3ccc(-c4ccc(C(F)(F)F)cc4)cc3)c2c1.O=C(O)C(O)C(O)C(=O)O` are 90%, 60% and 33%.
In the same order, the values of `O=C(Nc1ccc(-c2nc3ccccc3[nH]2)cc1)c1ccc(S(=O)(=O)N2CCc3ccccc32)cc1` are 100%, 34% and 32%.
In the same order, the values of `O=C(NC1CCN(Cc2ccc3c(c2)OCCO3)CC1)c1ccc(-c2cccc(C(F)(F)F)c2)s1.O=C(O)C(F)(F)F` are 100%, 35% and 99%.
As for `FC(F)(F)c1ccc2[nH]c(-c3ccc(-c4cccc(CNCc5ccccc5)c4)s3)nc2c1.O=C(O)C(F)(F)F`, the Inhibition in the test with Plasmodium falciparum [1] came to 100%; in the test with Plasmodium falciparum [2], 83%; in the test with HepG2, 15%.
In the same order, the values of `COc1ccc2nccc(N3CCC(CCNCc4ccc5c(n4)NC(=O)CS5)CC3)c2n1.Cl` are 100%, 75% and 32%.
